# Counter-ions that a name gives are not always drawn.
# Test system: A549-CANX-COX4
# Test: lowest phenotypically active concentration; higher = less potent
# Details: treatment time: 24 h
# How it was run: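 The reporter lines, fifteen in total and built by gene editing in A549, HepG2 and WPMY1 cells, used BFP for segmentation alongside GFP and RFP/FusionRed markers. Each was treated at 0.3, 1, 3 or 9 µM for 24 h in four wells and then imaged live, with live-cell features normalised to solvent control wells. Deviation meant ≥3 of 4 wells beyond the 95th percentile of control Euclidean distances; reproducibility meant a median replicate Pearson correlation above the 95th percentile of non-replicates. Only conditions meeting both were scored as phenotypically active.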
row,SMILES,lowest phenotypically active concentration
1,Nc1nc(Cl)nc2c1ncn2[C@@H]1O[C@H](CO)[C@@H](O)[C@@H]1F [clofarabine],≤ 0.3 µM
2,Cc1nc(Nc2ncc(C(=O)Nc3c(C)cccc3Cl)s2)cc(N2CCN(CCO)CC2)n1 [dasatinib],≤ 0.3 µM
3,O=C(NCc1cccc(O)c1)Nc1nc(-c2ccncc2)cs1 [RKI 1447 dihydrochloride],≤ 0.3 µM
4,CC(C)n1nc(-c2cc3cc(O)ccc3[nH]2)c2c(N)ncnc21,1 µM
5,COc1ccc(-c2ccc3ncc4c(c3c2)n(-c2ccc(N3CCNCC3)c(C(F)(F)F)c2)c(=O)n4C)cn1,≤ 0.3 µM
6,CC(C)(C)c1cnc(CSc2cnc(NC(=O)C3CCNCC3)s2)o1,≤ 0.3 µM
7,O=C(O)c1ccc(Nc2ncc3c(n2)-c2ccc(Cl)cc2C(c2c(F)cccc2F)=NC3)cc1,≤ 0.3 µM
8,COc1ccc(S(=O)(=O)N(C(C)=O)c2ccccc2/C=C/c2cc[n+]([O-])cc2)cc1,3 µM
9,CC(C)(C)Nc1nc(Nc2ccc(C(N)=O)cc2)cc(N)c1C#N,3 µM
10,Nc1cccc(-c2cc3c(Oc4cccc(O)c4)ncnc3[nH]2)c1,1 µM
11,c1ccc2c(c1)Cc1c(Nc3ccc4c(c3)OCCO4)n[nH]c1-2,3 µM
12,Cc1c(NC(=O)OC[C@@H]2COCCN2)cn2ncnc(Nc3ccc4c(cnn4Cc4cccc(F)c4)c3)c12,1 µM
13,CCC(=O)N1CCN(c2ccc(-n3c(=O)ccc4cnc5ccc(-c6cnc7ccccc7c6)cc5c43)cc2C(F)(F)F)CC1 [Torin 1],≤ 0.3 µM
14,COc1c(Nc2cc(C)[nH]n2)nc(Sc2ccc(S(=O)(=O)Cc3cccc([N+](=O)[O-])c3F)cc2F)nc1N1CCOCC1 [Centrinone],3 µM
15,COc1cc2c(NC3CCN(C(C)C)CC3)nc(N3CCC(F)(F)CC3)nc2cc1OCCCN1CCCC1,9 µM
16,CC(=O)c1c(C)c2cnc(Nc3ccc(N4CCNCC4)cn3)nc2n(C2CCCC2)c1=O,≤ 0.3 µM
17,CN1c2ccccc2C(=O)N2CCc3c([nH]c4ccccc34)[C@H]21 [Evodiamine],1 µM
18,CO[C@H]1C=CC=C(C)C(=O)NC2=CC(=O)C(NCCN(C)C)=C(C[C@@H](C)C[C@H](OC)[C@H](O)[C@@H](C)C=C(C)[C@@H]1OC(N)=O)C2=O [17-DMAG hydrochloride],≤ 0.3 µM
19,Cc1noc(C)c1-c1cc(O)cc(C(O)c2ccccc2)c1 (centres undefined),9 µM
20,O=C(Nc1ccc(-c2ccnc(Nc3ccc(N4CCOCC4)cc3)n2)cc1)[C@@H]1CCCN1,9 µM

row,SMILES,lowest phenotypically active concentration
1,NC1(C(=O)N[C@@H](CCO)c2ccc(Cl)cc2)CCN(c2ncnc3[nH]ccc23)CC1,1 µM
2,NC(=O)Nc1cc(-c2cccc(F)c2)sc1C(=O)N[C@H]1CCCNC1 [AZD 7762 hydrochloride],1 µM
3,COc1cc2nc(-c3cc(F)ccc3O)nc(N[C@@H]3CNC[C@H]3C(C)(C)O)c2cc1OC,9 µM
4,Cc1c[nH]c2nccc(Oc3c(F)cc(Nc4cc(Cl)nc(N)n4)cc3F)c12,≤ 0.3 µM
5,C[C@H]1[C@H]2CC[C@H]3[C@@H]4CC=C5C[C@@H](N(C)C)CC[C@]5(C)[C@H]4CC[C@]23CN1C [Conessine],9 µM
6,CON(C)C(=O)N1N=C(c2cc(F)ccc2F)S[C@@]1(CCCN)c1ccccc1 [ARRY 520 trifluoroacetate],≤ 0.3 µM
7,CC[C@H](CO)Nc1nc(NCc2ccc(-c3ccccn3)cc2)c2ncn(C(C)C)c2n1,≤ 0.3 µM
8,Oc1cccc(-c2nc(N3CCOCC3)c3oc4ncccc4c3n2)c1 [PI 103 hydrochloride],≤ 0.3 µM
9,COc1cc(/C=C/c2ccc(OC)cc2OC)cc(OC)c1,1 µM
10,COc1cc2c(cc1-c1c(C)noc1C)ncc1[nH]c(=O)n([C@H](C)c3ccccn3)c12 [I-BET 151 dihydrochloride],3 µM
11,COc1cccc(-c2cc(F)ccc2[C@H]2Cc3nc(N)nc(C)c3C(=O)N2)n1,≤ 0.3 µM
12,COc1cc(C(=O)NC2CCN(C)CC2)c(F)cc1Nc1ncc2c(n1)N(C1CCCC1)CC(F)(F)C(=O)N2C [TAK 960 hydrochloride],≤ 0.3 µM
13,CC[C@]1(O)C[C@@H]2CN(CCc3c([nH]c4ccccc34)[C@@](C(=O)OC)(c3cc4c(cc3OC)N(C=O)[C@H]3[C@@](O)(C(=O)OC)[C@H](OC(C)=O)[C@]5(CC)C=CCN6CC[C@]43[C@@H]65)C2)C1 [vincristine],≤ 0.3 µM
14,OC[C@H]1O[C@@H](n2cnc3c(NCc4ccco4)ncnc32)[C@H](O)[C@@H]1O [Kinetin riboside],3 µM
15,N#Cc1c(C2CCNCC2)cc(-c2c(O)cccc2OCC2CC2)nc1N,9 µM
16,C=CC(=O)Nc1cccc(Nc2nc(Nc3ccc(OCCOC)cc3)ncc2F)c1,3 µM
17,COc1cc(N2CCC(N3CCN(C)CC3)CC2)ccc1Nc1ncnc(Nc2ccccc2S(=O)(=O)C(C)C)n1,9 µM
18,Fc1ccccc1CNCc1ccc(-c2ccnc3[nH]ccc23)cc1 [OXA 06 dihydrochloride],1 µM
19,C[C@H]1COCCN1c1cc(C2(S(=O)(=O)C3CC3)CC2)nc(-c2ccc(NC(=S)NCCO)cc2)n1,≤ 0.3 µM
